The results in this text go back to PubChem BioAssay (NCI).

Compounds without any hit were thinned out: in the full panel of roughly 83,000, 20% have a hit.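 Testing used 96-well plates and a 48-hour single-concentration exposure. Example: -40 means 40% of the starting cells died.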 A number with no mark means an inactive call. The source made the active and inactive calls. The calls were made as follows: active = growth percent below 10; inactive = the rest.

The experiment has as its system SNB-75 CNS. Nature of the experiment: NCI-60 one-dose screen, 48 h (100 = growth as untreated, 0 = no growth, -100 = all killed). The following applies: 10 µM unless noted.
Turning to `COc1cc(OC)cc(C2=C3CC[C@@H]4[C@H](CC[C@]5(C)C(=O)CC[C@@H]45)C3=CC3C(O)c4cccnc4N4C(=O)COC234)c1` (some centres undefined), the growth was 72.9%.

As to `CC(=O)Cc1nsc(NC(=O)c2cc(-c3cc(Cl)cc(Cl)c3)oc2C)n1`, the growth was 84.1%.

Turning to `CCOC(=O)c1cn2ncnc(Oc3ccc(NC(=O)NC4CCCCC4)c(Cl)c3)c2c1C`, the growth was 0.475% (active).

On to `Cc1nnc(NC(=O)c2nc(S(=O)(=O)Cc3ccc(F)cc3)ncc2Cl)s1`, for which the growth is 79.3%.

In the case of `C#CCOc1ccc2ncnc(Nc3ccc(NC(=O)CCl)cc3)c2c1`, the growth was 42%.

Regarding `CCOC(=O)C#Cc1c(C(=O)OCC)nnn1[C@@H]1O[C@H](CO)[C@H]2OC3(CCCCC3)O[C@H]21`, the growth is 73.1%.

For `C/C(=N/O)c1ccc(F)cc1`, the growth was 123%.

For the compound `CCOC(=O)Cn1c(O)c(N=Nc2ccc(S(N)(=O)=O)cc2)c2cc(Br)ccc21`, the growth was 78%.

Consider `Cc1nc(N2CCOCC2)sc1S(N)(=O)=O`, for which the growth is -0.593% (active).

For `COc1ccc(OC)c(C(=O)/C=C/c2cc3c(c(OC)c2OC)OCO3)c1`, the growth was 52%.

Regarding `O=c1oc2ccccc2cc1C1=NN=C(SCc2ccccc2)SC1`, the growth is 85.7%.

On to `COc1ccc(C(=S)N2CCN(c3ccccc3Cl)CC2)cc1OC`, for which the growth is 85.6%.

Turning to `Cc1ccc(/C=C2\CN(C(=O)OC(C)(C)C)C/C(=C\c3ccc(C)cc3)C2=O)cc1`, the growth is 79.7%.

Consider `O=C(Nc1nn(-c2ccc(Cl)cc2Cl)nc1-c1ccccc1)c1ccccc1`, for which the growth is 85.7%.
